A selection: hits, their analogues and other compounds. The true share with any hit is near 2.3%.
LGR2 inh – blocks bursicon-induced cAMP signaling via Drosophila LGR2; HEK293 LGR2, CRE-luciferase, bursicon-stimulated, 4 h; inhibition, % at 9.99 µM; 380,000 compounds, 0.35% hits; AID 720647;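 active = drop in luminescence signal, shown as inhibition above about 50% in the replicate tests, limit read from the data, passing the limit was not always enough; inconclusive = probably only some replicates passing the limit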;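 note: agonist challenge used bursicon conditioned medium at about half maximal strength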
HIF-2a inh – inhibitors of HIF-2a. 786-0 RCC cells HIF-2a reporter, luciferase luminescence, overnight. inhibition, % at 18.8 µM. 360,000 compounds, 0.72% hits. AID 624352;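 active = inhibition of the luminescence signal of 40% or more relative to plate controls, in a single-dose primary screen at 18.75 µM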
TWEAK-Fn14 inh – blocks TWEAK-Fn14 interaction in a reporter cell assay; TWEAK-stimulated Fn14 reporter cells, luciferase luminescence, 8 h; 360,000 compounds, 2% hits; inhibition, % at 10 µM; in the data active = inhibition above about 50%
iPSC survival up – enhancers of human iPSC single-cell survival. survival enhancement, % at 20 µM. hiPSC single-cell survival, ATPlite luminescence; 100% = ROCK inhibitor wells, 0% = DMSO. AID 602274. 360,000 compounds, 0.044% hits; in the data active = survival enhancement above about 18%;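 note: cells exposed to compounds for 16 hours before the ATP read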
CF NFkB inh – blocks PAF-induced NF-kB reporter in cystic fibrosis cells; inhibition, % at 5 µM; 360,000 compounds, 0.86% hits; KKLEB NF-kB-GFP reporter, GFP fluorescence overnight;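 active = at least 50% inhibition at 5 µM, scaled per plate between neutral and stimulator controls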;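 note: PAF is a Pseudomonas aeruginosa culture filtrate used as stimulus; plate controls were PAF-stimulated DMSO wells for no effect and unstimulated DMSO wells for full effect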
KKLEB cytotox – reduces viability of KKLEB cystic fibrosis airway cells; AID 602141; KKLEB CF airway cells viability, ATPlite luminescence, overnight; stronger effect = lower value; cells stimulated with P. aeruginosa culture filtrate; activity change (cytotoxicity), % at 5 µM; 360,000 compounds, 0.36% hits;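 active = corrected activity change at or below -50% at 5 µM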
* marks the source's active call; other numbers are inactive results; u = inconclusive; x = not tested or not shown.

SMILES	LGR2 inh	HIF-2a inh	TWEAK-Fn14 inh	iPSC survival up	CF NFkB inh	KKLEB cytotox
Clc1ccc(CNc2ncccn2)cc1	9	16	72*	0	14	-18
CN(Cc1cccs1)c1ncnc2sccc12	x	-2	13	-2	8	1
COc1ccccc1-c1noc(-c2ccncc2)n1	-24	-158	1	-1	5	-4
C[C@H]1CN([C@@H](C)CO)C(=O)Cc2cc(NC(=O)C3CC3)ccc2O[C@H]1CN(C)S(=O)(=O)c1cccs1	7	x	x	x	x	x
O=c1c2ccccc2sn1-c1ccc(F)cc1	-19	-94	-5	-4	32	-9
CO[C@H](CN(C)S(=O)(=O)c1ccccc1)[C@H](C)CN(C(=O)Nc1ccccc1F)[C@H](C)CO	-14	x	x	x	x	x
COc1cccc(NC(=O)N2CCc3nc(Nc4ccc(C(C)C)cc4)ncc3C2)c1	x	-59	75*	-2	-13	2
COc1cccc(/C=N/Nc2ncnc(N)c2[N+](=O)[O-])c1OC	x	18	84*	-2	-4	6
COc1cc(SC)ccc1C(=O)Nc1cccc(C)n1	-83	-358	11	-1	-3	-8
CCOC(=O)C1=C(N)Oc2cc(C)[nH]c(=O)c2C1c1ccncc1 (configuration not stated)	x	26	76*	2	-1	4
C[C@@H]1CN([C@H](C)CO)C(=O)c2cc(NS(=O)(=O)c3cn(C)cn3)ccc2O[C@@H](C)CCCCO[C@H]1CN(C)S(=O)(=O)c1cn(C)cn1	0	x	x	x	x	x
CC(O)(c1ccc(F)c(F)c1)c1nc(-c2cnc3ccccc3c2)cs1 (configuration not stated)	14	-24	55*	-1	31	-20
CSc1nc(N2CCOCC2)c2c(c1C#N)CCCCC2	2	29	93*	-2	24	-7
COc1ccc(-c2cn[nH]c2N)c(OC)c1	18	9	27	-2	64*	-20
CC(=O)N(C)C[C@H]1Oc2ncc(C#Cc3cccc(F)c3)cc2C(=O)N([C@@H](C)CO)C[C@H]1C	0	x	x	x	x	x
O=C(c1ccccc1F)N1CC[C@@H]2[C@@H](CO)Nc3ccc(C#Cc4ccccc4)cc3[C@@H]21	-1	x	x	x	x	x
CCOC(=O)c1sc(NC(=O)c2ccc(CC)s2)nc1C	x	-201	19	0	0	9
O=C(Nc1ccc(Cl)c(C(F)(F)F)c1)NC1CC2CCCC(C1)N2Cc1ccccc1 (configuration not stated)	82*	x	x	x	x	x
COc1ccc(-c2cn[nH]c2-c2ccc(OCC(=O)NN)cc2O)cc1OC	8	13	-1	1	13	-2
COC(=O)C1=C(C(=O)OC)[C@]2([C@@H]3CC=CCN[C@@H](Cc4ccccc4)C(=O)N3Cc3ccccc3)C=C[C@H]1O2	8	5	17	1	31	-8
COc1ccc2c3c([nH]c2c1)[C@H](CO)N(CC1CC1)CC31CN(C(=O)c2ccccc2)C1	-26	x	x	x	x	x
COc1ccc(-n2cnc3ccccc32)cc1	-5	-58	49	-1	39	-1
COc1ccc(NC(=O)N[C@@H]2C=C[C@@H](CC(=O)NC3CCC3)O[C@H]2CO)cc1	2	x	x	x	x	x
O=C(CNC(=O)/C(=C\c1ccccc1)NC(=O)c1ccc(Br)cc1)OCc1ccccc1	x	9	73*	-2	-14	4
COc1cnn(-c2ccc(F)cc2)c(=O)c1Br	-18	-13	-12	0	-2	0
FC(F)(F)c1cccc(NC(=S)NCc2ccc(Cl)cc2)c1	-9	-19	57*	-2	28	5
CCOc1ccc(/C=C/C(=O)c2ccccc2)cc1OC	-72	-145	15	-3	0	-12
C[C@@H]1CN([C@@H](C)CO)C(=O)c2cccc(NC(=O)C3CC3)c2O[C@H]1CN(C)Cc1ccc(C(F)(F)F)cc1	7	x	x	x	x	x
COC(=O)[C@H]1[C@@H](O)[C@@]2(O)c3c(OC)cc(OC)cc3O[C@@]2(c2ccc(OC)cc2)[C@@H]1c1ccc(F)cc1	86*	x	x	x	x	x
COc1ccc(C(=O)Nc2ccc(Cl)c(S(=O)(=O)Nc3ccccc3OC)c2)cc1	11	1	81*	-1	11	-9
